USP30 block: inhibitors of human USP30 deubiquitinase; Ubiquitin carboxyl-terminal hydrolase 30 (Homo sapiens), Q70CQ3; purified USP30, Ub-rhodamine cleavage fluorescence; inhibition, % at 25 µM; 5.3% of 47,000 active
OTUD3 block: inhibitors of human OTUD3 deubiquitinase. OTU domain-containing protein 3 (Homo sapiens), Q5T2D3. purified OTUD3, Ub-rhodamine fluorescence, 2 h. inhibition, % at 25 µM. 0.7% of 47,000 active
USP17 inh: inhibitors of human USP17 deubiquitinase. purified USP17, Ub-rhodamine cleavage fluorescence, 3 h. inhibition, % at 50 µM. 6.5% of 47,000 active
Target sequence (A8MUK1 whole entry, looked up): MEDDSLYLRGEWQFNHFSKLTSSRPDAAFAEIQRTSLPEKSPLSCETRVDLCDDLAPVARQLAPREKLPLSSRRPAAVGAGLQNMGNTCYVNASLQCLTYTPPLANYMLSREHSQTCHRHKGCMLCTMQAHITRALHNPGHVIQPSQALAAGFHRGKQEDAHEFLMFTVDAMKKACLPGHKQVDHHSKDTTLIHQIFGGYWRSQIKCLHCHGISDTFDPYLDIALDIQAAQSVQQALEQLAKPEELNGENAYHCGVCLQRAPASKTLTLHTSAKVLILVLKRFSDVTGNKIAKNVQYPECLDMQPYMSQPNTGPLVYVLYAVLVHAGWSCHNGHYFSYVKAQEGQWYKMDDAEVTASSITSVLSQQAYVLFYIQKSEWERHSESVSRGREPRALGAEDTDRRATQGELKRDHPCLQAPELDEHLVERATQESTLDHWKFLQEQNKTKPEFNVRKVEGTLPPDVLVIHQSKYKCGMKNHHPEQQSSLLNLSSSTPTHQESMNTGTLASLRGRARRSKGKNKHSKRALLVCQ
USP28 block: inhibitors of human USP28 deubiquitinase; Ubiquitin carboxyl-terminal hydrolase 28 (Homo sapiens), Q96RU2; purified USP28, Ub-rhodamine cleavage fluorescence, 30 min; inhibition, % at 25 µM; 3% of 47,000 active; AID 1645857, 2021
* = called active by the depositor; · = no result shown. Most compounds without a hit are left out; they make up all but 12% or so of the library. Cut-off read from the data, not from the text of the source: active = inhibition above about 30%; inactive = the rest.

SMILES	USP30 block	OTUD3 block	USP17 inh	USP28 block
O=C(COc1ccc(-c2ccccc2)cc1Cl)N1CCN(C(=O)c2ccco2)CC1	5.6	-3.9	22.9	9.4
Cc1ccc(CN2CCC(c3nc(-c4ccncc4)n[nH]3)CC2)o1	·	10.6	-0.5	·
O=C(c1ccc2nc(C(F)(F)F)[nH]c2c1)N1CCN(c2ccccn2)CC1	12.6	-0.7	1.6	1.5
CCN1C[C@@]23CN(C(=O)Cc4cccc(OC)c4)C[C@@H](C[C@@H]2S1(=O)=O)O3	-6.7	-6.3	-12.5	-4.8
FC(F)(F)c1cnc(-n2nccc2-c2ccc(Sc3ccccc3)cc2)c(Cl)c1	-8.5	1.3	-2.7	-4.4
COc1ccc(C(=O)Nc2ccc(C)c(S(=O)(=O)N3CCCCCC3)c2)cc1	-8.7	-2.0	-5.6	1.1
Cc1cccc(NC(=O)N2C[C@@H]3c4nccn4-c4ccccc4[C@@H]3C2)c1	-10.4	0.2	-25.6	0.9
CCN1CCc2nc(NC(=O)COc3c(Cl)cccc3Cl)sc2C1	-2.8	3.0	36.6*	11.7
O=C(Nc1nc(C(=O)Nc2cccnc2)co1)c1ccccc1	-19.2	-11.5	-34.1	0.0
Cc1ccc(C(=O)NC2(c3nc(C)no3)CCCCC2)cc1	15.3	6.4	0.6	-2.9
CC1CCc2[nH]nc(C(=O)N3CCN(C)CC3)c2C1 (stereo unspecified)	-7.8	-16.0	-11.2	-8.6
O=C(c1ccc(Br)o1)N(Cc1ccccc1Cl)c1ccccn1	20.9	16.7	18.2	30.6*
O=c1ccc(S(=O)(=O)N2CCCC2)cn1Cc1ccccc1F	0.1	-0.1	·	-5.2
COc1ccc(S(=O)(=O)N2CCCCC2)cc1NC(=O)c1ccc(N2CCCC2=O)cc1	26.9	3.4	50.0*	5.4
Cc1cccc(OCCCSc2nc3ccc(C)cc3[nH]2)c1	24.1	14.6	22.5	28.1
CCOc1cc(/C=C/C23NC(=O)CN2c2ccccc2C3(C)C)ccc1OCc1ccc(C)cc1 (stereo unspecified)	-236.7	-32.8	-33.6	-67.6
CC1=C(Cn2c3cccc(=O)c-3nc3ccccc32)CCC(C)(C)C1	20.4	73.8*	77.8*	73.6*
CCOc1ccc(N(C(=O)c2cnccn2)C(C(=O)Nc2ccc(F)cc2)c2ccccc2F)cc1 (stereo unspecified)	-2.0	-0.1	8.3	9.4
c1ccc(-c2cc3c(N4CCc5ccccc5C4)ncnc3s2)cc1	29.6	23.2	29.9	12.0
Cc1nn(C)c(C)c1CNC(=O)C1CCN(c2nnc3ccc(C(F)(F)F)cn23)CC1	12.2	6.1	4.3	37.8*
COc1ccc(C(=O)NCCc2cccs2)cc1	13.9	10.2	-3.0	9.4
CN(C)C(=O)c1ccc(Nc2nc(-c3cccnc3)nc3ccccc23)cc1	-49.7	-12.9	37.1*	0.1
CC1=N[C@@]2(CC[C@@H]3CN(S(=O)(=O)C4CC4)C[C@@H]32)C(=O)N1CC1CC1	8.8	4.5	0.1	8.3
Fc1ccc(-n2ncc3c2ncn2c(-c4cccs4)nnc32)cc1	1.9	-8.3	3.4	-6.6
Cc1ccc2ncc(NC(=O)c3ccccc3C)c(=O)n2c1	1.6	0.3	-13.8	-6.7
SMILES	USP30 block	OTUD3 block	USP17 inh	USP28 block
COc1cccc(NC(=O)Cn2cnc(NC(=O)c3ccccc3)n2)c1	11.9	5.9	6.8	6.2
Cc1cc(C)nc(SCCn2c(N3CCC(Cc4ccccc4)CC3)nc3c2c(=O)n(C)c(=O)n3C)n1	56.2*	8.4	41.4*	20.3
Cc1cccc(NC(=O)C2CCN(C(=O)c3cc(-c4ccncc4)n[nH]3)CC2)c1	-53.4	-5.1	0.4	0.5
CCCn1c(NC(=O)c2cccnc2)nc2ccccc21	-5.1	0.1	16.8	31.4*
CC(=O)c1cccc(NC(=O)c2cnc(N3CCCCC3)nc2C)c1	-0.2	0.8	4.0	26.2
Cc1nn(CC(=O)Nc2ccc(Br)c3cccnc23)c(=O)c2ccccc12	13.9	-0.1	65.1*	15.1
COc1ccc(-c2nc(SCC(=O)Oc3c(C)cccc3C)n3[nH]c(=O)cc3n2)cc1	12.8	13.9	8.5	11.7
Cn1ccc2ccn(CC(=O)NC3CCCCC3)c(=O)c21	11.6	-0.9	6.3	-15.2
COC(=O)CCC(c1ncc(C(F)(F)F)cc1Cl)S(=O)(=O)c1ccccc1 (stereo unspecified)	58.3*	23.9	43.8*	22.5
COc1ccccc1OCC(=O)Nc1ccc2c(c1)CCC(=O)N2Cc1ccccc1	54.3*	13.9	13.9	15.2
COc1cccc(-c2noc(-c3nn(-c4ccc(Cl)cc4)c(=O)c4ccccc34)n2)c1	-0.5	0.2	9.5	-0.2
Cn1c(=O)c2c(nc(SCc3nnc(-c4ccccc4)o3)n2Cc2ccc(F)cc2)n(C)c1=O	62.7*	28.7	59.1*	33.0*
COc1ccc(CCNC(=O)CCCn2c(=O)c3ccccc3n(Cc3ccccc3F)c2=O)cc1OC	-2.2	-3.1	5.7	-3.0
CNC(=O)Cn1cnc2c(c(C)c(C)n2-c2ccc(Cl)cc2)c1=O	-37.9	3.4	49.9*	0.1
CCOc1ccc(-n2c(SCC(=O)Nc3ccc(C)cc3)nnc2-c2c[nH]c3ccccc23)cc1	56.0*	12.2	63.3*	17.9
Cc1c(CC(=O)N2CCN(c3ccc(Cl)cc3)CC2)c(=O)oc2cc(O)c(Cl)cc12	35.3*	11.5	18.5	6.8
CCOC(=O)N1CCN(S(=O)(=O)c2ccc(C(=O)Nc3ccc(Br)cc3)cc2)CC1	27.8	23.1	87.8*	7.7
COc1ccc(-c2cnc(NCCc3ccccc3)nc2)cc1	1.5	-2.6	8.8	-1.4
Cc1ncncc1C(=O)N1CCN(Cc2ccccc2)C(C(N)=O)C1 (stereo unspecified)	-100.5	-12.6	-30.5	-31.6
O=c1[nH]c2ccccc2c(=O)n1CCc1nc(-c2ccncc2)no1	7.4	-7.3	-10.5	-6.1
COc1ccccc1Nc1ncc(C(=O)NCc2ccc(F)cc2)c2ccccc12	-29.1	-2.4	34.9*	-4.0
Cc1ccc(-n2c(Cc3cccc4ccccc34)nnc2SCC(=O)NC2CCS(=O)(=O)C2)c(C)c1 (stereo unspecified)	-1.5	4.4	42.3*	0.1
O=C(Nc1ccc2nc3n(c(=O)c2c1)CCCC3)c1cccc(F)c1	21.3	8.1	2.4	15.8
COc1ccc(Nc2nc(NCCCO)nc3c2cnn3C)cc1	-48.3	1.2	-11.7	-8.4
COc1ccc(/C=N/OCc2nc3c4c(ncn3n2)Oc2c(c(C)nn2-c2ccccc2)C4c2ccco2)cc1 (stereo unspecified)	41.6*	9.0	22.3	11.2
O=c1oc2ccccc2c(NCc2ccc3c(c2)OCO3)c1CN1CCCC1	11.8	5.1	30.9*	17.2
COc1ccc(-c2cc(-c3ccc(O)cc3)nc(N)c2C#N)cc1OC	49.6*	20.4	45.8*	72.9*
COc1cc(NC(=O)c2cc(CN3CCOCC3)on2)cc(OC)c1	2.9	2.6	0.4	53.8*
Cc1ccc(C(=O)Nc2ncc3c(n2)CC(C)(C)CC3=O)cc1	37.3*	7.5	19.9	12.0
